Measured values published in PubChem BioAssay.
A number with no mark means an inactive call. Calls of active or inactive are those of the source.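 How the source made its calls, unless noted: active means compounds that lower viability of the colon cancer cells in the luminescence readout, with no numeric limit stated; inactive means the rest.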

Assay: HCT116 colon cancer cell growth inhibition, primary screen, CellTiter-Glo luminescence, NPC library (AID 1117342;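 active means compounds that lower survival of HCT116 colon cancer cells in the luminescence readout, no numeric limit stated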)
Details: at 20 µM (top of the series)
With `Cc1ncc(COP(=O)(O)O)c(C=O)c1O` the inhibition of viability was 4.63%. For `CCCCCOc1ccc(C2SC(=O)NC2=O)cc1OCC` (stereo not drawn), the inhibition of viability was 32.6%. Work on `CC1(C)S[C@@H]2[C@H](NC(=O)Cc3ccccc3)C(=O)N2[C@H]1C(=O)O` (tested in a mixture with another compound) yielded an inhibition of viability of -7.93%. In the case of `CC[C@@]1(c2ccccc2)NC(=O)N(C)C1=O`, the inhibition of viability is reported as -10.2%. `CC(=O)CCC(=O)O` gave an inhibition of viability of -6.13%. With `C=Cc1c(C)c2cc3nc(cc4[nH]c(cc5nc(cc1[nH]2)C(C)=C5CCC(=O)O)c(CCC(=O)OC)c4C)[C@@]1(C)C3=CC=C(C(=O)OC)[C@@H]1C(=O)OC` the inhibition of viability was 92.4% (active). `CS(=O)(=O)c1ccc(-c2cn3ccccc3n2)cc1` gave an inhibition of viability of 14.5%. Work on `C[C@@H]1C[C@H]2[C@@H]3CCC4=CC(=O)C=C[C@]4(C)[C@@]3(F)[C@@H](O)C[C@]2(C)[C@@]1(O)C(=O)COC(=O)c1ccncc1` yielded an inhibition of viability of -4.43%. `COc1cc(S(N)(=O)=O)cc(C(=O)O)c1OC` showed an inhibition of viability of 23.4%. `C/C=C/C=N/NC(=O)c1ccncc1` gave an inhibition of viability of 17%. Compound `Cc1ccccc1N1CCN(CCc2nnc3n2CCCC3)CC1` has an inhibition of viability of 6.7%. With `O=C(CCOCCOCCOCCOCCC(=O)Nc1c(I)cc(I)c(C(=O)O)c1I)Nc1c(I)cc(I)c(C(=O)O)c1I` the inhibition of viability was -2.1%. With `O=C(CN1CCNCC1)NC1CCCCC1` the inhibition of viability was 7.2%. In the case of `CCN1C(=O)c2ccccc2C1Nc1ccc(OCCN2CCCCC2)cc1` (stereo not drawn), the inhibition of viability is reported as 47.4%. `CCCCCCCCCCC(CO)CCCCCCCC` (stereo not drawn) gave an inhibition of viability of 5.07%. `COc1ccnc2c1CCCCC2S(=O)c1nc2ccccc2[nH]1` (stereo not drawn) gave an inhibition of viability of 27.5%. Work on `COC1=C(OC)C(=O)C(CC=C(C)CCC=C(C)CCC=C(C)CCC=C(C)CCC=C(C)CCC=C(C)CCC=C(C)CCC=C(C)CCC=C(C)CCC=C(C)C)=C(C)C1=O` yielded an inhibition of viability of 4.6%. For `O=[N+]([O-])c1ccc(Oc2ccc(N=C=S)cc2)cc1`, the inhibition of viability was 98.9% (active). `Oc1ccccc1-c1nnco1` gave an inhibition of viability of 12.2%. In the case of `CCCCC(C)(O)CC=C[C@H]1[C@H](O)CC(=O)[C@H]1CCCCCCC(=O)OC` (stereo partly drawn), the inhibition of viability is reported as -12.9%. `Cc1ccc(/C=N/n2c(-c3ccccc3)csc2=S)cc1` gave an inhibition of viability of 16.7%. Work on `Nc1ccc(C(=O)OCC(O)CO)cc1` (stereo not drawn) yielded an inhibition of viability of 6.7%. For `Cc1cc(N)c2cc(NC(=O)Nc3ccc4nc(C)cc(N)c4c3)ccc2n1`, the inhibition of viability was 64% (active). Work on `CNC(=O)c1c(I)c(NC(=O)CCCCC(=O)Nc2c(I)c(C(=O)O)c(I)c(C(=O)NC)c2I)c(I)c(C(=O)O)c1I` yielded an inhibition of viability of 9.4%. In the case of `CCCCCCCCCCCCCCCCCCO`, the inhibition of viability is reported as -11.1%. `CC1c2ccccc2CN1NC(=O)c1ccc(Cl)c(S(N)(=O)=O)c1` (stereo not drawn) showed an inhibition of viability of 1.4%. `CCN[C@@H]1C[C@H](N)[C@@H](OC2OC(CN)=CCC2N)[C@H](O)[C@H]1O[C@H]1OC[C@](C)(O)[C@H](NC)[C@H]1O` (stereo partly drawn) showed an inhibition of viability of -2.2%. In the case of `Oc1ccccc1C=NCc1ccccc1`, the inhibition of viability is reported as 0.1%. For `C=Cc1ccccc1`, the inhibition of viability was 6.9%. For `O=C(Nc1ccc(Cl)cc1)Nc1ccc(Cl)c(C(F)(F)F)c1`, the inhibition of viability was 99.3% (active). For `CCOC(=O)c1ccc(O)c(O)c1`, the inhibition of viability was 63.9% (active). For `C=CCNc1nc(NCC=C)nc(N2CCN(C(c3ccc(F)cc3)c3ccc(F)cc3)CC2)n1`, the inhibition of viability was 49.1%. For `O=S(=O)(O)c1ccc(O)cc1`, the inhibition of viability was -4%. `CCNC(=O)NCCCOc1cccc(CN2CCCCC2)c1` showed an inhibition of viability of 5%. Compound `CC(C)(C)c1ccc2c(S(=O)(=O)O)c(C(C)(C)C)ccc2c1` has an inhibition of viability of -18.9%. Work on `NCC(=O)O` yielded an inhibition of viability of -28%. `CN1N=C(C(N)=O)CCC1=O` gave an inhibition of viability of 15.3%. `Oc1cc(O)cc(O)c1` showed an inhibition of viability of -0.5%. With `CCOC(=O)c1ccc(OCCN2C[C@H](O)[C@@H](O)[C@H](O)[C@H]2CO)cc1` the inhibition of viability was -40.4%.

Assay: reduced SW480 viability measured with CellTiter-Glo, NPC library, primary (AID 1117343)
Details: CellTiter-Glo luminescence; at 20 µM (top of the series)
In the case of `Cc1ncc(COP(=O)(O)O)c(C=O)c1O`, the viability decrease (inhibition) is reported as -1.4%. In the case of `CCCCCOc1ccc(C2SC(=O)NC2=O)cc1OCC` (stereo not drawn), the viability decrease (inhibition) is reported as 6.6%. `CC1(C)S[C@@H]2[C@H](NC(=O)Cc3ccccc3)C(=O)N2[C@H]1C(=O)O` (tested in a mixture with another compound) showed a viability decrease (inhibition) of -25.3%. In the case of `CC[C@@]1(c2ccccc2)NC(=O)N(C)C1=O`, the viability decrease (inhibition) is reported as 11.6%. In the case of `CC(=O)CCC(=O)O`, the viability decrease (inhibition) is reported as 20%. With `C=Cc1c(C)c2cc3nc(cc4[nH]c(cc5nc(cc1[nH]2)C(C)=C5CCC(=O)O)c(CCC(=O)OC)c4C)[C@@]1(C)C3=CC=C(C(=O)OC)[C@@H]1C(=O)OC` the viability decrease (inhibition) was 98.2% (active). Compound `CS(=O)(=O)c1ccc(-c2cn3ccccc3n2)cc1` has a viability decrease (inhibition) of 22.6%. Compound `C[C@@H]1C[C@H]2[C@@H]3CCC4=CC(=O)C=C[C@]4(C)[C@@]3(F)[C@@H](O)C[C@]2(C)[C@@]1(O)C(=O)COC(=O)c1ccncc1` has a viability decrease (inhibition) of 5.8%. In the case of `COc1cc(S(N)(=O)=O)cc(C(=O)O)c1OC`, the viability decrease (inhibition) is reported as 18.9%. For `C/C=C/C=N/NC(=O)c1ccncc1`, the viability decrease (inhibition) was 27.7%. `Cc1ccccc1N1CCN(CCc2nnc3n2CCCC3)CC1` gave a viability decrease (inhibition) of 4.9%. With `O=C(CCOCCOCCOCCOCCC(=O)Nc1c(I)cc(I)c(C(=O)O)c1I)Nc1c(I)cc(I)c(C(=O)O)c1I` the viability decrease (inhibition) was -14.8%. `O=C(CN1CCNCC1)NC1CCCCC1` showed a viability decrease (inhibition) of 16.3%. In the case of `CCN1C(=O)c2ccccc2C1Nc1ccc(OCCN2CCCCC2)cc1` (stereo not drawn), the viability decrease (inhibition) is reported as 13.4%. `CCCCCCCCCCC(CO)CCCCCCCC` (stereo not drawn) gave a viability decrease (inhibition) of 14.5%. Compound `COc1ccnc2c1CCCCC2S(=O)c1nc2ccccc2[nH]1` (stereo not drawn) has a viability decrease (inhibition) of 31.6%. In the case of `COC1=C(OC)C(=O)C(CC=C(C)CCC=C(C)CCC=C(C)CCC=C(C)CCC=C(C)CCC=C(C)CCC=C(C)CCC=C(C)CCC=C(C)CCC=C(C)C)=C(C)C1=O`, the viability decrease (inhibition) is reported as -7.3%. With `O=[N+]([O-])c1ccc(Oc2ccc(N=C=S)cc2)cc1` the viability decrease (inhibition) was 95.7% (active). `Oc1ccccc1-c1nnco1` gave a viability decrease (inhibition) of 22.1%. With `CCCCC(C)(O)CC=C[C@H]1[C@H](O)CC(=O)[C@H]1CCCCCCC(=O)OC` (stereo partly drawn) the viability decrease (inhibition) was -17.2%. With `Cc1ccc(/C=N/n2c(-c3ccccc3)csc2=S)cc1` the viability decrease (inhibition) was 56% (active). With `Nc1ccc(C(=O)OCC(O)CO)cc1` (stereo not drawn) the viability decrease (inhibition) was -16.3%. With `Cc1cc(N)c2cc(NC(=O)Nc3ccc4nc(C)cc(N)c4c3)ccc2n1` the viability decrease (inhibition) was 144% (active). `CNC(=O)c1c(I)c(NC(=O)CCCCC(=O)Nc2c(I)c(C(=O)O)c(I)c(C(=O)NC)c2I)c(I)c(C(=O)O)c1I` gave a viability decrease (inhibition) of -3.6%. Work on `CCCCCCCCCCCCCCCCCCO` yielded a viability decrease (inhibition) of 0.9%. For `CC1c2ccccc2CN1NC(=O)c1ccc(Cl)c(S(N)(=O)=O)c1` (stereo not drawn), the viability decrease (inhibition) was -21.1% (active). `CCN[C@@H]1C[C@H](N)[C@@H](OC2OC(CN)=CCC2N)[C@H](O)[C@H]1O[C@H]1OC[C@](C)(O)[C@H](NC)[C@H]1O` (stereo partly drawn) showed a viability decrease (inhibition) of -1.7%. `Oc1ccccc1C=NCc1ccccc1` showed a viability decrease (inhibition) of 13.6%. With `C=Cc1ccccc1` the viability decrease (inhibition) was 0.4%. In the case of `O=C(Nc1ccc(Cl)cc1)Nc1ccc(Cl)c(C(F)(F)F)c1`, the viability decrease (inhibition) is reported as 102% (active). With `CCOC(=O)c1ccc(O)c(O)c1` the viability decrease (inhibition) was 77.7% (active). For `C=CCNc1nc(NCC=C)nc(N2CCN(C(c3ccc(F)cc3)c3ccc(F)cc3)CC2)n1`, the viability decrease (inhibition) was 56.9% (active). Work on `O=S(=O)(O)c1ccc(O)cc1` yielded a viability decrease (inhibition) of 11.5%. In the case of `CCNC(=O)NCCCOc1cccc(CN2CCCCC2)c1`, the viability decrease (inhibition) is reported as -19.1%. For `CC(C)(C)c1ccc2c(S(=O)(=O)O)c(C(C)(C)C)ccc2c1`, the viability decrease (inhibition) was 9%. With `NCC(=O)O` the viability decrease (inhibition) was -6.3%. With `CN1N=C(C(N)=O)CCC1=O` the viability decrease (inhibition) was -11.3%. For `Oc1cc(O)cc(O)c1`, the viability decrease (inhibition) was 21.1%. `CCOC(=O)c1ccc(OCCN2C[C@H](O)[C@@H](O)[C@H](O)[C@H]2CO)cc1` showed a viability decrease (inhibition) of -62.9%.
